{"source": "PubChem BioAssay (NCATS)", "note": "Several values for one entry are separate records, joined by “and”; a condition that tells them apart may be missing. Identical values can stand only once. Records with an inconclusive call do not appear. Some structures have more than one record in an assay (separate samples or runs), and their calls can disagree. A number with no mark means an inactive call. Activity calls are given as the source filed them. Calls come from the whole dose curve; as a rule, active = well fitted inhibition curve with a large enough effect; inconclusive = small, poorly fitted or top-dose-only effect; inactive = flat fitted curve, though single readings scatter.", "data": [{"test_system": "HaCat", "experiment": "Cytotoxic Profiling of Annotated Libraries Using Quantitative High-Throughput Screening (AID 1296008); note: nearly all actives have a fitted effect of over 60% in size; note: potency is the fitted concentration of half-maximal effect; for max response: % is set by controls: 0 for no effect and ±100 for the full control effect", "details": "Five cell lines viability, CellTiter-Glo ATP luminescence, 48-72 h; max response: hits give low values", "summary_of_the_method": "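Compounds were pin-transferred onto cells and incubated 48 or 72 hr at 37 degree Celsius, 95% humidity. CellTiter-Glo was added, plates sat 10 min at room temperature, then ATP-coupled luminescence was imaged as the viability read-out.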", "units": {"max response": "%"}, "values": [{"compound": "C=C1C(=O)O[C@H]2[C@H]1[C@@H](OC(=O)C(C)CO)C[C@@]1(C)[C@H](O)CCC(=O)[C@H]21", "note": "(some centres not stated)", "max response": -8.77}, {"compound": "C[C@@H]1O[C@@H](O[C@H]2[C@H](O)[C@@H](O)[C@H](OC[C@H]3O[C@@H](OC(=O)[C@]45CCC(C)(C)C[C@H]4C4=CCC6[C@@]7(C)C[C@H](O)[C@H](O[C@@H]8O[C@H](CO)[C@@H](O)[C@H](O)[C@H]8O)[C@@](C)(C(=O)O)C7CC[C@@]6(C)[C@]4(C)CC5)[C@H](O[C@@H]4O[C@H](CO)[C@@H](O)[C@H](O)[C@H]4O)[C@@H](O)[C@@H]3O)O[C@@H]2CO)[C@H](O)[C@H](O)[C@H]1O", "note": "(some centres not stated)", "max response": 4.68}, {"compound": "COc1cc(C/C(=C/NC(C)=O)N(CC(=O)Cc2ccccc2)C(C)=O)cc2c1OCO2", "outcome": "inactive"}, {"compound": "CCC(CC)n1ccc2c(C(=O)NCc3c(C)cc(C)[nH]c3=O)cc(C#N)cc21", "outcome": "inactive"}, {"compound": "COc1ccc2c3c1O[C@H]1C[C@@H](O)C=C[C@@]31CCN(C)C2", "outcome": "inactive"}, {"compound": "C=C1CC/C=C(/CO)C(=O)C[C@@H]2[C@@H]1CC2(C)C", "outcome": "inactive"}, {"compound": "CO/N=C(/C(=O)N[C@@H]1C(=O)N2C(C(=O)O)=C(CSC(=O)c3ccco3)CS[C@H]12)c1csc(N)n1", "max response": 4.84, "outcome": "inactive; activator"}, {"compound": "N[C@H]1C[C@H]1c1ccc(-c2cccc(O)c2)cc1", "max response": -1.19, "outcome": "inactive"}, {"compound": "COc1cc2c(Nc3ccc(Cl)c(Cl)c3F)ncnc2cc1OCC1C[C@@H]2CN(C)C[C@@H]2C1", "note": "(some centres not stated)", "Potency": "231 nM (active) and 11.7 nM (active)"}, {"compound": "COC(=O)C[C@@H]1C(C(=O)O)=CO[C@@H](O[C@@H]2O[C@H](CO)[C@@H](O)[C@H](O)[C@H]2O)/C1=C\\COC(=O)/C=C\\c1ccccc1", "outcome": "inactive"}, {"compound": "CC(=O)OC(C)OC(=O)C(C)c1ccc(-c2ccccc2)c(F)c1", "note": "(configuration not stated)", "outcome": "inactive"}, {"compound": "CC(CCC1C(C(=O)O)=CC(=O)CC1(C)C)O[C@@H]1O[C@H](CO)[C@@H](O)[C@H](O)[C@H]1O", "note": "(some centres not stated)", "outcome": "inactive"}, {"compound": "O=C(C1CC1)N1CC[C@@H](Cc2n[nH]c(=O)n2-c2ccc(-c3ccc4occc4c3)cc2)C1", "max response": -2.96, "outcome": "inactive"}, {"compound": "O=C(Nc1cccnn1)N1CCC(=Cc2cccc(Oc3ccc(C(F)(F)F)cn3)c2)CC1", "max response": -13.4, "outcome": "inactive"}, {"compound": "COC(=O)C1=CO[C@@H](O[C@@H]2O[C@H](CO)[C@@H](O)[C@H](O)[C@H]2O)[C@@H]2[C@@H](C(=O)OC)[C@@H](O)C(O)[C@H]12", "note": "(some centres not stated)", "outcome": "inactive"}, {"compound": "N#Cc1ccc2[nH]c(O)c(-c3ccc(CN4CCOCC4)cn3)c2c1", "max response": -0.0847}, {"compound": "NCc1ccc(OCCCc2sc(-c3ccc4c(c3)/C(=N/Nc3nc5ccccc5s3)CCC4)nc2C(=O)O)cc1", "Potency": "3.71 µM (active)", "max response": 0.629}, {"compound": "COc1c(C)c(C(=O)c2ccc(N)c(C(=O)O)c2)n2ccccc12", "max response": -0.372, "outcome": "inactive"}, {"compound": "CC[C@H]1OC(=O)C[C@@H](O)[C@H](C)[C@@H](O[C@@H]2O[C@H](C)[C@@H](O)[C@H](N(C)C)[C@H]2O)[C@@H](CCN2C[C@H](C)C[C@H](C)C2)C[C@@H](C)C(=O)/C=C/C(C)=C/[C@@H]1CO[C@@H]1O[C@H](C)[C@@H](O)[C@@H](OC)[C@H]1OC", "outcome": "inactive"}, {"compound": "CCC(=O)O[C@]1(C(=O)CCl)[C@@H](C)C[C@H]2[C@@H]3C[C@H](F)C4=CC(=O)C=C[C@]4(C)[C@@]3(F)[C@@H](O)C[C@@]21C", "max response": -1.16}, {"compound": "CC(C)c1ccc(CC(=O)N2CCC[C@@H](c3cccc(OC(C)(C)C(=O)O)c3)C2)cc1", "outcome": "inactive"}, {"compound": "COc1ccc(C[C@H](N)C(=O)N[C@H]2[C@@H](O)[C@H](n3cnc4c(N(C)C)ncnc43)O[C@@H]2CO)cc1", "Potency": "1.3 µM (active)"}, {"compound": "O=C(/C=C/c1ccccc1)OCC1=CC[C@@H]2C(C(=O)O)=CO[C@@H](O[C@@H]3O[C@H](CO)[C@@H](O)[C@H](O)[C@H]3O)[C@H]12", "max response": 0.992}, {"compound": "CCOc1cc2ncc(C#N)c(Nc3ccc(OCc4ccccn4)c(Cl)c3)c2cc1NC(=O)/C=C/CN(C)C", "Potency": "0.224 µM (active)"}, {"compound": "O=C(O)C[C@H](O)C[C@H](O)/C=C/c1c(C2CC2)nc2ccccc2c1-c1ccc(F)cc1", "Potency": "7.31 µM (active)"}, {"compound": "Cc1coc2c1CC1OC1(C)CCC1OC1(C)C2", "note": "(configuration not stated)", "max response": 3.75}]}]}
